Records with an inconclusive call do not appear. Values without a mark were called inactive. Active and inactive are the calls of the source. The call rests on the fitted dose curve; in most records, active means well fitted curve in the direction sought with a large enough effect; inconclusive means small, poorly fitted or top-dose-only effect, or another doubt; inactive means no such curve, though single readings can be large; an effect the other way counts as inactive or inconclusive.
Test: Quantitative High-Throughput drug screen in 47 multiple myeloma cell lines against the NCATS MIPE library collection: NCIH929_DSMZ cell viability assay (AID 1918978)
Settings: NCI-H929 myeloma viability, CellTiter-Glo ATP, 48 h; series mostly up to 45.8 µM; viability, % of control: at the top concentration
Procedure, shortened: (§1)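 Inhibition of viability over 48 h was scored by ATP content (CellTiter-Glo) in 500-cell wells. Zero and full viability were defined by media-only and DMSO-only wells.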
Further: nearly all actives have a fitted effect of over 35% in size.
Potency means the concentration at half of the fitted maximal effect.

| Compound | viability, % of control | Potency |
| --- | --- | --- |
| Cc1ccccc1N1C(=O)c2cc(S(N)(=O)=O)c(Cl)cc2NC1C (stereo not given) | 97.7% |  |
| O=C(c1ccc(F)cc1)C1CCN(CCn2c(=O)[nH]c3ccccc3c2=O)CC1 | 91.8% |  |
| NCCCCCC(=O)O | 110% |  |
| C[C@@H]1CC(=O)NN=C1c1ccc(NN=C(C#N)C#N)cc1 |  | 20.9 µM (active) |
| O=C1Cc2cc(CCN3CCN(c4nsc5ccccc45)CC3)c(Cl)cc2N1 |  | 23.5 µM (active) |
| Cc1cc(C(C)(C)C)c(O)c(C)c1CC1=NCCN1 | 119% |  |
| NCCS(=O)(=O)O | 117% |  |
| CN(C)c1nc(N(C)C)nc(N(C)C)n1 | 99.6% |  |

Test: Quantitative High-Throughput drug screen in 47 multiple myeloma cell lines against the NCATS MIPE library collection: OCIMY1_PLB cell viability assay (AID 1918979);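 on viability: 100% = DMSO-only wells and 0% = cell-free media-only wells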
Settings: OCI-MY1 myeloma viability, CellTiter-Glo ATP, 48 h; series mostly up to 45.8 µM; viability: at the top concentration
Procedure, shortened: as §1

| Compound | viability | Potency |
| --- | --- | --- |
| O=c1c(-c2ccc(O)cc2)coc2cc(O)cc(O)c12 | 102% |  |
| CCCCc1oc2ccccc2c1C(=O)c1cc(I)c(OCCN(CC)CC)c(I)c1 |  | 26.4 µM (active) |
| CCOC(=O)c1ncn2c1CN(C)C(=O)c1cc(F)ccc1-2 | 98.7% |  |
| O=C(CCCN1CCC(O)(c2ccc(Cl)cc2)CC1)c1ccc(F)cc1 | 88.9% |  |
| CC(C)(Oc1ccc(C2CC2(Cl)Cl)cc1)C(=O)O (stereo not given) | 114% [at 92.2 µM] |  |
| CN1CCN2c3ccccc3Cc3ccccc3C2C1 (stereo not given) |  | 16.6 µM (active) |
| CN1C(C(=O)Nc2ccccn2)=C(O)c2ccccc2S1(=O)=O | 133% |  |
| NCCc1cnc[nH]1 | 110% |  |
| Cn1c(=O)c2c(ncn2C)n(C)c1=O | 98.5% |  |
| CC1(CN2CCC(n3c(=O)[nH]c4ccccc43)CC2)OCc2ccccc2-n2cccc21 (stereo not given) | 105% |  |
| CN(Cc1cnc2nc(N)nc(N)c2n1)c1ccc(C(=O)N[C@@H](CCC(=O)O)C(=O)O)cc1 |  | 4.18 µM (active) |
| CCC1(C)CC(=O)NC1=O (stereo not given) | 111% |  |
